From PubChem BioAssay AID1159580 (chemical genetic matrix, 2015)
The whole screen tested about 5,500 compounds, of which about 2,000 (36%) were called active. Roughly 18% stayed inconclusive and do not appear here. Cut-off read from the data, not from the text of the source: active = normalized growth mostly below about 0.91 (no sharp cut-off); inconclusive = no clear call, values can overlap the other calls; inactive = mostly above about 0.92. The list shows a part of the results.

Assay: chemical genetic growth profiling, strain panel (AID 1159580);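 note: tested at 20 µM; growth read once vehicle control cultures reached saturation at 30 °C; 1 = growth at the plate median or of vehicle wells; lower values mean less growth of the strain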
Settings: growth OD

Measured: normalized growth

CCOC(=O)c1cc(-c2ccc(N)cc2)oc1C
active: S. cerevisiae deletion strains, locus YCL061C, strain MRC1, stronger effect = lower value 0.891 | S. cerevisiae deletion strains, locus YEL061C, strain CIN8, stronger effect = lower value 0.59 | S. cerevisiae deletion strains, locus YHR030C, strain SLT2, stronger effect = lower value 0.351 | S. cerevisiae deletion strains, locus YKL190W, strain CNB1, stronger effect = lower value 0.869 | S. cerevisiae deletion strains, locus YLR039C, strain RIC1, stronger effect = lower value 0.414 | S. cerevisiae deletion strains, locus YLR085C, strain ARP6, stronger effect = lower value 0.458 | S. cerevisiae deletion strains, locus YLR262C, strain YPT6, stronger effect = lower value 0.385 | S. cerevisiae deletion strains, locus YML094W, strain GIM5, stronger effect = lower value 0.806 | S. cerevisiae deletion strains, locus YMR307W, strain GAS1, stronger effect = lower value 0.548 | S. cerevisiae deletion strains, locus YNL153C, strain GIM3, stronger effect = lower value 0.66 | S. cerevisiae deletion strains, locus YNL298W, strain CLA4 (second series), stronger effect = lower value 0.783 | S. cerevisiae deletion strains, locus YNR030W, strain Alg12, stronger effect = lower value 0.885 | S. cerevisiae deletion strains, locus YPL055C, strain LGE1, stronger effect = lower value 0.749 | S. cerevisiae deletion strains, locus YPL241C, strain CIN2, stronger effect = lower value 0.483 | S. cerevisiae deletion strains, locus YPR135W, strain CTF4, stronger effect = lower value 0.611
inactive: S. cerevisiae deletion strains, locus YAL013W, strain DEP1, stronger effect = lower value 0.943 | S. cerevisiae deletion strains, locus YBR229C, strain ROT2, stronger effect = lower value 0.95 | S. cerevisiae deletion strains, locus YDL101C, strain DUN1, stronger effect = lower value 0.927 | S. cerevisiae deletion strains, locus YDL134C, strain PPH21, stronger effect = lower value 0.939 | S. cerevisiae deletion strains, locus YDR150W, strain NUM1, stronger effect = lower value 0.822 | S. cerevisiae deletion strains, locus YGR078C, strain PAC10, stronger effect = lower value 0.942 | S. cerevisiae deletion strains, locus YGR229C, strain SMI1, stronger effect = lower value 0.964 | S. cerevisiae deletion strains, locus YHR087W, strain rtc3, stronger effect = lower value 0.96 | S. cerevisiae deletion strains, locus YJR043C, strain POL32, stronger effect = lower value 0.952 | S. cerevisiae deletion strains, locus YJR075W, strain HOC1, stronger effect = lower value 0.963 | S. cerevisiae deletion strains, locus YLR058C, strain SHM2 (second series), stronger effect = lower value 0.961 | S. cerevisiae deletion strains, locus YMR219W, strain ESC1, stronger effect = lower value 0.959 | S. cerevisiae deletion strains, locus YMR263W, strain SAP30, stronger effect = lower value 0.889 | S. cerevisiae deletion strains, locus YNL322C, strain KRE1, stronger effect = lower value 0.973 | S. cerevisiae strains, strain wild type, stronger effect = lower value 0.923
